In PubChem BioAssay AID2417 (National Center for Advancing Translational Sciences (NCATS), 2010) one finds activity change (PNC), negative = inhibition data, which are given here for 59 compounds.

Among all 140,000 compounds or so, about 4,300 (3.1%) were called active. Another 21% or so got no clear call; they are omitted.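 Rule for the calls: active = readout at or below -70, meaning at least 70% loss of cells showing the perinucleolar compartment, a nuclear body marking cancer cells; inconclusive = readout between -30 and a set limit; inactive = the rest.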 What follows is part of a selection rich in actives, with near analogues and random picks from the rest.

The nature of this assay: High Content Assay for Compounds that inhibit the Assembly of the Perinucleolar Compartment.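 Note: plate controls were DMSO wells for no effect and camptothecin positive control wells for full effect.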 The settings on record: PC3M PTB-GFP, PNC prevalence imaging, 16 h; at 10 µM; hits give low values. A digest of the protocol:
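Compounds are pinned in duplicate onto adhered PC3M cells stably expressing GFP-tagged PTB and incubated 16 h at 37 C. Cells are then fixed, nuclei stained with Hoechst, and PNC-positive cells counted.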
On to `CC(=O)Nc1ccc(N2C(=O)C3C4CC(=O)C(c5ccccc54)C3C2=O)cc1` (centres undefined), for which the activity change (PNC), negative = inhibition was 13.1% (inactive).
As for `CCOc1cccc(NC(=O)CC#N)c1`, the figure is -1.74% (inactive); as for `COc1ccc(C(CCNCc2ccccc2F)c2ccc(F)cc2)cc1` (centres undefined), -83.9% (active); as for `Cc1ccc(C(C)NC(=O)Cn2nc(C)c([N+](=O)[O-])c2C)cc1` (centres undefined), 1.18% (inactive).
Consider `O=[N+]([O-])c1ccc(NCCCO)c(C(F)(F)F)c1`, for which the activity change (PNC), negative = inhibition is 59.3% (inactive).
For the compound `CCc1cccc(NC(=O)CCC(=O)O)c1`, the activity change (PNC), negative = inhibition was -102% (active).
For `COc1cc(/C=C/C(=O)N2c3ccccc3Sc3ccc(C(F)(F)F)cc32)cc(OC)c1OC` the value was -24.5% (inactive); for `COC(=O)c1cnn2c(C(F)(F)F)cc(-c3ccco3)nc12`, 48.3% (inactive).
For `Cc1nn(C)c(C(=O)NNC(=S)NC2CCCCC2)c1Cl` the value was 8.24% (inactive).
On to `Cn1c(=O)c(Sc2ccc(Cl)cc2)c(O)c2ccccc21`, for which the activity change (PNC), negative = inhibition was -25.4% (inactive).
As to `COc1ccc(C)cc1S(=O)(=O)N(CC(=O)Nc1cccc([N+](=O)[O-])c1)c1ccc(C)cc1`, the activity change (PNC), negative = inhibition was -81.9% (active).
As for `Cc1cc(C(=O)OCC(=O)Nc2nnc(C(C)C)s2)c2ccccc2n1`, the figure is 3.82% (inactive); as for `COc1ccc([C@H]2[C@H](C(C)=O)N3N=Cc4ccccc4C3C23C(=O)OC(C)(C)OC3=O)cc1` (some centres undefined), 11.5% (inactive).
As for `O=C(NCCN=C1NS(=O)(=O)c2ccccc21)c1ccc(S(=O)(=O)N2CCOCC2)cc1`, the figure is -5.59% (inactive); as for `Clc1ccc(CSc2nnc(/C=C/c3ccccc3)o2)c(Cl)c1`, -87.5% (active).
As for `CC(C)n1c(SCC(=O)Nc2ccccc2N2CCCCC2)nc2c1c(=O)n(C)c(=O)n2C`, the figure is -24% (inactive).
Consider `Cc1nonc1NC(=O)c1ccccc1Br`, for which the activity change (PNC), negative = inhibition is -15.2% (inactive).
For `COc1ccc(-n2c(C)cc(C(=O)CN3C(=O)NC4(CCc5ccccc54)C3=O)c2C)cc1` (centres undefined) the value was -15% (inactive).
In the case of `Cc1cc(C)c2c(n1)sc1c(=O)n(-c3ccccc3)c(=O)[nH]c12`, the activity change (PNC), negative = inhibition is 19.8% (inactive).
As for `COc1ccc(NC(=O)c2nc(-n3nc(C)cc3C)ccc2Cl)cc1Cl`, the figure is -28.2% (inactive); as for `CCOC(=O)c1c(C)n(C)c2ccc(OC)c(NS(=O)(=O)CC)c12`, -8.82% (inactive); as for `CCCCNc1nc2c(c(=O)n(C)c(=O)n2C)n1Cc1cccc(OC)c1`, -17.3% (inactive).
Regarding `CCn1c(=N)n(CC(=O)c2cccc(OC)c2)c2ccccc21`, the activity change (PNC), negative = inhibition was -117% (active).
As for `NC(=O)CCC(NS(=O)(=O)c1ccc(Cl)cc1)C(=O)NCc1ccccc1Cl` (centres undefined), the figure is -7.93% (inactive); as for `COc1cc(C(=O)Nc2oc(-c3ccccc3)c(-c3ccccc3)c2C#N)cc(OC)c1OC`, -87.4% (active); as for `CCOC(=O)N1CCN(C(=O)COc2ccc(Br)cc2)CC1`, -29.5% (inactive).
As for `CC(NC(=S)Nc1ccc(S(N)(=O)=O)cc1)c1ccc2c(c1)OCO2` (centres undefined), the figure is -20.3% (inactive).
For `CCOC(=O)C1=C(CSc2nnnn2C)N(C)C(=O)NC1c1ccccc1` (centres undefined) the value was 19.9% (inactive); for `COc1ccc(NS(=O)(=O)c2cc(NC(=O)/C=C/c3cc(OC)c(OC)c(OC)c3)ccc2N2CCCCC2)cc1`, -0.688% (inactive).
In the case of `Cc1ccc(CC(=O)Nc2ccc(OC(F)F)c(Cl)c2)cc1C`, the activity change (PNC), negative = inhibition is 5.84% (inactive).
Consider `COc1ccc(CCC(=O)OCC(=O)Nc2ccc(C)c(S(=O)(=O)N(C)C)c2)cc1`, for which the activity change (PNC), negative = inhibition was 34.8% (inactive).
Take `COCCOC(=O)C1=C(C)Nc2nc(C)nn2C1c1ccccc1` (centres undefined): the activity change (PNC), negative = inhibition was -12.5% (inactive).
In the case of `COc1ccc(/C(C)=N/NC(=O)CCC(=O)Nc2ccc(Cl)cc2Cl)c(OC)c1`, the activity change (PNC), negative = inhibition was -10.3% (inactive).
As for `Brc1ccc(OCCn2ccnc2)cc1`, the figure is -118% (active); as for `CCOc1ccc2nc(C(=O)N3CCCC(C)C3)sc2c1` (centres undefined), 6.06% (inactive).
For `COc1ccc(-c2nc(CS(=O)CC(=O)NCc3ccccn3)c(C)o2)cc1` (centres undefined) the value was -19.8% (inactive); for `O=S(=O)(NCCc1ccncc1)c1ccccc1`, 50.6% (inactive).
As for `COc1ccc(-c2ccnc(SCC(=O)N3CCOCC3)n2)cc1`, the activity change (PNC), negative = inhibition is -100% (active).
As for `Cc1ccc(C(=O)/C=C/c2c(C)nn(-c3ccccc3)c2Cl)cc1`, the activity change (PNC), negative = inhibition was -11.1% (inactive).
For `COc1ccc(NC(=O)c2ccccc2[N+](=O)[O-])cc1OC` the value was 40.9% (inactive); for `Cc1ccc(SCCC(=O)OCC(=O)Nc2ncc(Cl)cc2Cl)cc1`, -2.97% (inactive).
For `COc1ccc(/C=C/C(=O)OCC(=O)NCc2cccs2)cc1OC` the value was -1.51% (inactive); for `O=C(COc1ccccc1F)NNC(=O)c1ccc(N2CCCCC2)c([N+](=O)[O-])c1`, -26.5% (inactive); for `CNC(=S)N/N=C/c1ccc(OCc2ccccc2)c(Br)c1`, 23.4% (inactive).
For `Cc1cc(Cl)c(S(=O)(=O)NCC2CCCO2)cc1OCC(N)=O` (centres undefined) the value was 9.99% (inactive).
In the case of `COc1ccccc1NC(=O)C1=C(C)Nc2nc3ccccc3n2C1c1cccs1` (centres undefined), the activity change (PNC), negative = inhibition is -82.7% (active).
Consider `CC(C)CNC(=S)NNC(=O)c1nn(C)cc1Cl`, for which the activity change (PNC), negative = inhibition was -100% (active).
On to `CCN(CC)S(=O)(=O)c1ccc2[nH]cc(C(=O)NCCc3ccccc3)c(=O)c2c1`, for which the activity change (PNC), negative = inhibition is -4.74% (inactive).
Take `Cc1nc2c(c(=O)n1Cc1ccco1)c1nc3ccccc3nc1n2Cc1ccccc1`: the activity change (PNC), negative = inhibition is 32.1% (inactive).
As to `CCOc1ccccc1N1CCN(C(=S)Nc2ccc(S(N)(=O)=O)cc2)CC1`, the activity change (PNC), negative = inhibition is -28.8% (inactive).
In the case of `COc1ccccc1-c1nnc(NC(=O)c2cccc(N3C(=O)CCC3=O)c2)o1`, the activity change (PNC), negative = inhibition is -7.63% (inactive).
For `Cn1c(=O)n(C)c2cc(C(=O)Nc3ccc4c(c3)OCO4)ccc21` the value was -87% (active); for `Cc1scc(C(=O)NNC(=S)NCC(C)C)c1C`, -6.46% (inactive); for `COc1ccc(C2=NOC(COC(=O)c3ccc4ccccc4n3)C2)cc1` (centres undefined), -3.15% (inactive).
For `C/C(=N\NC(=O)c1ccc(CSc2nc(C)cc(C)n2)cc1)C1CCCCC1` the value was 28.4% (inactive).
For `COc1ccccc1NC(=O)CCCc1c[nH]c2ccccc12` the value was -4.48% (inactive); for `O=C(NC(CC(=O)N1CCN(c2ccccc2)CC1)c1ccccc1)c1ccccc1Cl` (centres undefined), -9.01% (inactive); for `O=C(CCCN1C(=O)c2cccc3cccc(c23)C1=O)N1CCN(Cc2ccc3c(c2)OCO3)CC1`, -24.4% (inactive).
On to `COCc1cc(C)nc2sc3c(=O)n(-c4cccc5ccccc45)nnc3c12`, for which the activity change (PNC), negative = inhibition was 0.942% (inactive).
